Measured values reported in PubChem BioAssay (EPA / NIEHS).
Calls of active or inactive are those of the source. How the source made its calls: active means hit-call score of the fitted dose curve at least 0.9, where 1 is the maximum; inactive means score below 0.9.

Assays:
[1] = ATG_E_Box_CIS: Attagene CIS-FACTORIAL HepG2 Assay for human Enhancer Box (E-box) (AID 2282936); conditions: HepG2 E-box cis-reporter transcription, actives raise or lower the signal
Summary of the method: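 First, HepG2 cells receive multiple cis-regulated reporter constructs by transient transfection. Next, chemicals are applied for 24 h. Finally, reporter mRNA is quantified via RT-PCR and capillary electrophoresis, with DMSO as baseline.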

[2] = ATG_M_61_CIS: Attagene CIS-FACTORIAL HepG2 Assay for M61 Transcription Factor (Internal Marker) (AID 2282937); conditions: HepG2 Attagene CIS-FACTORIAL M61 internal marker reporter; actives raise or lower the signal
Summary of the method: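 HepG2 cells transiently transfected with cis-element-driven multiple reporter transcription units, dosed for 24 h. Reporter mRNA measured by RT-PCR, 6-FAM primer-extension labelling, HpaI digestion and capillary electrophoresis; bidirectional fit versus DMSO baseline.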

[3] = ATG_EGR_CIS: Attagene CIS-FACTORIAL HepG2 Assay for human Early Growth Response 1 (EGR1) (AID 2282938); conditions: HepG2 Attagene CIS-FACTORIAL EGR reporter mRNA; actives raise or lower the signal
Summary of the method: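 HepG2 cells transiently transfected with cis-promoter-driven multiplexed reporter transcription units; reporter mRNA measured 24 h after compound dosing by RT-PCR, 6-FAM primer extension, HpaI digestion and capillary electrophoresis. Bidirectional fit versus DMSO baseline.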

[4] = ATG_M_19_CIS: Attagene CIS-FACTORIAL HepG2 Assay for M19 Transcription Factor (Internal Marker) (AID 2282939); conditions: HepG2 Attagene CIS-FACTORIAL M19 internal marker reporter; actives raise or lower the signal
Summary of the method: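 Chemical-treated HepG2 (24 h) with MRTU constructs; reporter transcripts detected by fluorescent RT-PCR fragment analysis on capillary electrophoresis. Internal background marker, DMSO as baseline.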

[5] = ATG_ERE_CIS: Attagene CIS-FACTORIAL HepG2 Assay for Estrogen Response Element (ERE) (AID 2282940); conditions: HepG2 ERE cis-reporter, Attagene RNA transcript; actives raise or lower the signal
Summary of the method: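 Human liver cells (HepG2) bearing transiently transfected, promoter-regulated reporter units were exposed 24 h. Reporter mRNA induction was detected by capillary electrophoresis of labelled RT-PCR products and fitted bidirectionally to DMSO.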

[6] = ATG_Ets_CIS: Attagene CIS-FACTORIAL HepG2 Assay for human Erythroblast Transformation Specific (ETS) (AID 2282941); conditions: HepG2 ETS cis-reporter transcription, actives raise or lower the signal
Summary of the method: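 HepG2 cells transfected with multiple cis-regulated reporter units measuring endogenous ETS-driven transcription, 24 h after dosing. Reporter mRNA quantified by RT-PCR with capillary electrophoresis; bidirectional fit relative to DMSO.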

[7] = target: Hepatocyte nuclear factor 3-beta (Homo sapiens) (UniProt Q9Y261); assay: ATG_FoxA2_CIS: Attagene CIS-FACTORIAL HepG2 Assay for human Forkhead box A2 (FOXA2) (AID 2282942); conditions: HepG2 cis-reporter transcription factor activity, 24 h; actives raise or lower the signal
Summary of the method: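 HepG2 cells transiently transfected with multiple cis-regulated reporter transcription units, dosed for 24 h. Reporter mRNA measured by RT-PCR, 6-FAM labelling, HpaI digestion and capillary electrophoresis; bidirectional fitting against DMSO baseline.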

[8] = ATG_FoxO_CIS: Attagene CIS-FACTORIAL HepG2 Assay for human Forkhead box O (FoxO) (AID 2282943); conditions: HepG2 Attagene cis-reporter, FoxO element, mRNA; actives raise or lower the signal
Summary of the method: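 HepG2 cells transiently transfected with cis-element-driven reporter units report endogenous FoxO activity. After 24 h chemical exposure, reporter mRNA quantified by RT-PCR, fluorescent labeling, HpaI digestion and capillary electrophoresis; bidirectional fit versus DMSO.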

[9] = ATG_GATA_CIS: Attagene CIS-FACTORIAL HepG2 Assay for human GATA Binding Protein (AID 2282944); conditions: HepG2 GATA cis-element reporter, Attagene multiplex mRNA; actives raise or lower the signal
Summary of the method: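 Transfected cis-reporter HepG2 cells were treated with chemicals for 24 hours. Total RNA was then converted to cDNA, amplified with reporter-specific primers and analysed by fluorescent capillary electrophoresis, using DMSO-treated wells as baseline.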

[10] = ATG_GLI_CIS: Attagene CIS-FACTORIAL HepG2 Assay for human Zinc Finger Protein GLI1 (AID 2282945); conditions: HepG2, Attagene cis-factorial reporter mRNA, GLI element; actives raise or lower the signal
Summary of the method: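 Transiently transfected HepG2 cells report endogenous transcription factor activity via cis-element-driven reporter units. After 24 h compound exposure, reporter mRNA was measured by RT-PCR with capillary electrophoresis; bidirectional fitting against DMSO baseline.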

Measured: AC50

Chain of Hepatocyte nuclear factor 3-beta (Homo sapiens) (Q9Y261 whole entry, looked up): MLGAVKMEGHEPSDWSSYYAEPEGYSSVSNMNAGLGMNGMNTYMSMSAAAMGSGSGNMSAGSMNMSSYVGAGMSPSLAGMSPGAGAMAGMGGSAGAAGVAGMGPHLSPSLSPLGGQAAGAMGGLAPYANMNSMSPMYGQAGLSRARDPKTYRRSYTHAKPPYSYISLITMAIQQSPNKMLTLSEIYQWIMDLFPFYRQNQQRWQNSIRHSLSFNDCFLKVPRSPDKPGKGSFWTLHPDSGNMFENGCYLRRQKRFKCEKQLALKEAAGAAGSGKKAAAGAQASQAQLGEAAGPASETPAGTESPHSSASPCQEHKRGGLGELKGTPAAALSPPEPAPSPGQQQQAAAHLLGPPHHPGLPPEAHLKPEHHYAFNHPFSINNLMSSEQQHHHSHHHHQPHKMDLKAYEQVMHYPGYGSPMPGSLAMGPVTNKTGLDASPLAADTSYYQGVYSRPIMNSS

CC(C)OC(=O)C(C)(C)Oc1ccc(C(=O)c2ccc(Cl)cc2)cc1
active: [3] 38.4 µM | [5] 27.7 µM
inactive: all other assays above

N[C@@H](Cc1c[nH]c2ccccc12)C(=O)O
not listed: [5]
inactive: all other assays above

CCOCCOCCO
not listed: [5]
inactive: all other assays above

CCCCC(CC)CO (stereo not given)
not listed: [5]
inactive: all other assays above

CN(C)C(=O)NC1(c2ccccc2)CCN(CC[C@@]2(c3ccc(F)c(F)c3)CN(C(=O)c3ccccc3)CCO2)CC1
active: [1] 162 µM
not listed: [5]
inactive: all other assays above

CC(C)c1cccc(C(C)C)c1
inactive: all assays above

O=[Si]=O
inactive: all assays above

CS(=O)(=O)c1ccc([C@@H](C[C@H]2CCC(=O)C2)C(=O)Nc2cnccn2)cc1Cl
active: [5] 45.5 µM
inactive: all other assays above

CC(=O)O
not listed: [5]
inactive: all other assays above

O=C(O)CN(CC(=O)O)CC(=O)O
inactive: all assays above

CC(=O)OC1CC(C)OC(C)O1 (stereo not given)
not listed: [5]
inactive: all other assays above

Nc1nc(Cl)nc2c1ncn2[C@H]1C[C@H](O)[C@@H](CO)O1
active: [1] 11.4 µM
not listed: [5]
inactive: all other assays above

O=C(O)c1[nH]n(-c2ccc(S(=O)(=O)O)cc2)c(=O)c1N=Nc1ccc(S(=O)(=O)O)cc1
inactive: all assays above

Cc1ccc(C(C)(C)C)c(O)c1
active: [3] 158 µM | [5] 25.1 µM | [6] 63.7 µM
inactive: all other assays above

CCCC(=O)O
not listed: [5]
inactive: all other assays above

Cn1cnc2c1c(=O)[nH]c(=O)n2C
not listed: [5]
inactive: all other assays above

Cc1cc(SC2=C(O)C[C@@](CCc3ccc(N)cc3)(C(C)C)OC2=O)c(C(C)(C)C)cc1CO
not listed: [5]
inactive: all other assays above

COC(=O)CCCC(=O)OC
not listed: [5]
inactive: all other assays above

O=C1NC(=O)C(c2ccccc2)(c2ccccc2)N1
not listed: [5]
inactive: all other assays above

O=C1c2c(O)cccc2Cc2cccc(O)c21
not listed: [5]
inactive: all other assays above

CCCCC(CC)COP(=O)(OCC(CC)CCCC)OCC(CC)CCCC (stereo not given)
not listed: [5]
inactive: all other assays above

NCCOCCOCCN
not listed: [5]
inactive: all other assays above
